Measured values taken from PubChem BioAssay (EPA / NIEHS).
Calls of active or inactive are those of the source. Rule for the calls: active = hit-call score of the fitted dose curve at least 0.9, where 1 is the maximum; inactive = score below 0.9.

Tests used:
[1] = APR_HepG2_CellLoss_72hr: Apredica 72-hour HepG2 Assay for Cell Loss (AID 2282915); settings: high-content imaging
In short: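 HepG2 cells were exposed for 72 hr to compounds at 0.39–200 uM (ten concentrations, duplicate) in 0.5% v/v final DMSO. Nuclei were stained with Hoechst 33342 after 3.7% formaldehyde fixation, imaged at 20x, and counted; fits bidirectional versus DMSO.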

[2] = APR_HepG2_P-H2AX_72hr: Apredica 72-hour HepG2 Assay for H2AX Phosphorylation (AID 2282916); settings: imaging, actives raise or lower the signal;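 note: phospho-histone H2A.x immunostain intensity per cell marking DNA damage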
In short: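 HepG2; cpd 0.39–200 uM ×10 conc, duplicates; 0.5% DMSO; 72 hr. Fix 3.7% formaldehyde 30 min RT, 0.5% Triton X-100 10 min. Anti-phospho-H2A.x 1:200 + Hoechst 2 ug/mL, 60 min RT; ArrayScan imaging.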

[3] = APR_HepG2_MitoMembPot_72hr: Apredica 72-hour HepG2 Assay for Mitochondrial Membrane Potential (AID 2282917); settings: imaging, actives raise or lower the signal
In short: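 HepG2 cells exposed 72 h to compounds at 0.39–200 uM (0.5% v/v DMSO, duplicates); MitoTracker Red CMXRos 250 nM loaded 30 min before 3.7% formaldehyde fixation, imaged by HCS fluorescence. Bidirectional fit versus DMSO.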

[4] = APR_HepG2_MitoticArrest_72hr: Apredica 72-hour HepG2 Assay for Mitotic Arrest (AID 2282918); settings: high-content imaging, actives raise or lower the signal
In short: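 HepG2, 72 hr exposure, 0.39–200 uM in duplicate, 0.5% v/v DMSO final. Formaldehyde-fixed, Triton-permeabilized, anti-phospho-histone H3/FITC plus Hoechst. ArrayScan imaging at 20x; curves fit bidirectionally against DMSO baseline.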

[5] = APR_HepG2_MicrotubuleCSK_72hr: Apredica 72-hour HepG2 Assay for Microtubule CSK Stabilty (AID 2282919); settings: HepG2 microtubule cytoskeleton, high-content imaging, actives raise or lower the signal
In short: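 HepG2 human liver cells were dosed for 72 h at ten concentrations from 0.39 to 200 uM in duplicate (0.5% v/v DMSO final). Fixed, permeabilized cells were immunostained for alpha-tubulin (Cy5) with a Hoechst counterstain and imaged at 20x.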

[6] = APR_HepG2_P-H2AX_24hr: Apredica 24-hour HepG2 Assay for H2AX Phosphorylation (AID 2282920); settings: high-content imaging, actives raise or lower the signal
In short: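 HCS fluorescence imaging of phospho-H2A.x immunostain (with Hoechst 33342 nuclear counterstain) in HepG2 after 24 hr compound exposure; 10 concentrations, 0.39–200 uM, duplicate wells, 0.5% v/v DMSO. Gain or loss of signal fitted relative to DMSO baseline.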

[7] = APR_HepG2_StressKinase_72hr: Apredica 72-hour HepG2 Assay for Stress Kinase (AID 2282921); settings: HepG2 stress kinase (phospho-c-Jun) imaging, actives raise or lower the signal
In short: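 Dose 0.39–200 uM (10 pts, duplicate), 0.5% DMSO; 72 h; fix 3.7% formaldehyde 30 min RT; Triton permeabilize; anti-phospho-c-Jun/Cy3 + Hoechst 60 min RT; image 20x; fit gain/loss vs DMSO.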

[8] = APR_HepG2_StressKinase_24hr: Apredica 24-hour HepG2 Assay for Stress Kinase (AID 2282922); settings: HepG2 stress kinase (phospho-c-Jun) imaging, actives raise or lower the signal
In short: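 HepG2 cells exposed 24 hr to compound at 0.39–200 uM (10 concentrations, duplicate), 0.5% v/v DMSO final. Fixed in 3.7% formaldehyde, permeabilized with Triton X-100, immunolabeled for phospho-c-Jun with Hoechst 33342; HCS fluorescence imaging, bidirectional fit versus DMSO.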

[9] = APR_HepG2_p53Act_72hr: Apredica 72-hour HepG2 Assay for p53 Activation (AID 2282923); settings: high-content imaging, actives raise or lower the signal;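 note: average cellular p53 protein immunofluorescence intensity in HepG2 cells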
In short: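 10-pt conc. 0.39–200 uM, duplicate, 0.5% DMSO; 72 hr exposure; 3.7% formaldehyde fix, 0.5% Triton perm; sheep anti-p53/Cy5 + Hoechst; ArrayScan 20x, 6 images/well; gain/loss fit vs DMSO.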

[10] = APR_HepG2_MitoMass_72hr: Apredica 72-hour HepG2 Assay for Mitochondrial Mass (AID 2282924); settings: high-content imaging, actives raise or lower the signal;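 note: MitoTracker Red CMXRos stain intensity per cell imaged as mitochondrial mass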
In short: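 HepG2 cells were exposed for 72 hr to compounds at 0.39–200 uM (ten concentrations, duplicate, 0.5% v/v DMSO final). Live cells were stained with 250 nM MitoTracker Red CMXRos for 30 min, then fixed in 3.7% formaldehyde and imaged by HCS fluorescence.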

[11] = ATG_CRE_CIS: Attagene CIS-FACTORIAL HepG2 Assay for human cAMP Responsive Element (CRE) binding protein 3 (AID 2282926); settings: HepG2 CRE cis-reporter, Attagene multiplexed mRNA; actives raise or lower the signal
In short: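 Endogenous CRE-binding activity in HepG2 is reported through a cis-regulated transfected reporter. Following a day of exposure, mRNA levels are determined by reverse transcription PCR and fluorescent fragment analysis; fits run in both directions versus DMSO.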

[12] = molecular target: CCAAT/enhancer-binding protein beta (Homo sapiens) (UniProt P17676); assay: ATG_C_EBP_CIS: Attagene CIS-FACTORIAL HepG2 Assay for human CCAAT/Enhancer Binding Protein (C/EBP) beta (AID 2282927); settings: HepG2 Attagene cis-factorial transcription factor reporter; actives raise or lower the signal
In short: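 Chemical-treated HepG2 cells (24 h) bearing cis-regulated reporter constructs were processed for total RNA, then reverse transcription, PCR amplification, fluorescent primer extension and fragment analysis; gain- and loss-of-signal were fitted against DMSO.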

[13] = ATG_CMV_CIS: Attagene CIS-FACTORIAL HepG2 Assay for human CMV (Internal Marker) (AID 2282928); settings: HepG2 CMV promoter reporter, transcription factor profiling; actives raise or lower the signal;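 note: endpoint acts as a background internal control marker rather than a target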
In short: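 CMV internal-marker background readout in transiently transfected HepG2 cells bearing cis-regulated reporter units. Reporter mRNA is measured 24 h after dosing by RT-PCR and capillary electrophoresis, with bidirectional fitting against DMSO.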

[14] = ATG_DR4_LXR_CIS: Attagene CIS-FACTORIAL HepG2 Assay for human Liver X Receptor (LXR), DR4 submotif (AID 2282929); settings: HepG2 Attagene DR4 cis-reporter, mRNA transcription; actives raise or lower the signal
In short: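 DR4 cis-reporter in HepG2, 24 h exposure. Detection: RT-PCR, 6-FAM labelling, CE fragment analysis. Endpoint fitted bidirectionally, DMSO = baseline.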

[15] = molecular target: Aryl hydrocarbon receptor (Homo sapiens) (UniProt P35869); assay: ATG_Ahr_CIS: Attagene CIS-FACTORIAL HepG2 Assay for human Aryl Hydrocarbon Receptor (Ahr) (AID 2282930); settings: HepG2 AhR cis-factorial reporter transcription; actives raise or lower the signal
In short: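 Following 24 h of chemical dosing, transfected HepG2 liver cells with cis-driven reporter units were lysed for RNA; reporter mRNA was quantified via RT-PCR and capillary electrophoresis, and responses fitted bidirectionally from DMSO.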

[16] = ATG_AP_2_CIS: Attagene CIS-FACTORIAL HepG2 Assay for human Activator Protein 2 (AP-2) (AID 2282932); settings: HepG2 AP-2 cis-reporter, Attagene transcription factor profiling; actives raise or lower the signal
In short: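 Bidirectional curve fitting against DMSO was applied to reporter mRNA signals from HepG2 cells 24 h after dosing. Cis-promoter reporter units, transiently transfected, were read by RT-PCR plus capillary electrophoresis.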

[17] = ATG_BRE_CIS: Attagene CIS-FACTORIAL HepG2 Assay for human Bone Morphogenetic Protein (BMP) Response Element (BRE) (AID 2282933); settings: HepG2 BMP response element reporter, Attagene transcription factor profiling; actives raise or lower the signal
In short: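 After a 24 h chemical treatment, transiently transfected HepG2 cells were lysed for RNA; reporter transcripts were quantified by fluorescent RT-PCR and capillary electrophoresis, normalised to DMSO.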

[18] = molecular target: Retinoic acid receptor alpha (Homo sapiens) (UniProt P10276); assay: ATG_DR5_RAR_CIS: Attagene CIS-FACTORIAL HepG2 Assay for human Retinoic Acid Receptor Alpha (RARE), DR5 submotif (AID 2282934); settings: HepG2 Attagene cis-factorial RARE DR5 reporter, mRNA; actives raise or lower the signal;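 for AC50: reporter responds to endogenous RAR alpha beta and gamma in HepG2 not RARA alone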
In short: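 Transfected HepG2 reporter cells are exposed to chemicals for 24 h. Then RNA is extracted and the DR5 element reporter transcript is measured by RT-PCR and capillary electrophoresis, with bidirectional curve fitting relative to DMSO.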

[19] = APR_HepG2_NuclearSize_72hr: Apredica 72-hour HepG2 Assay for Nuclear Size (AID 2282925); settings: high-content imaging, actives raise or lower the signal
In short: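 HepG2 cells were exposed to compounds at ten concentrations from 0.39 to 200 uM (duplicate, 0.5% DMSO final) for 72 hr. After fixation in 3.7% formaldehyde, nuclei were stained with Hoechst 33342 (2 ug/mL) and imaged at 20x.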

[20] = ATG_AP_1_CIS: Attagene CIS-FACTORIAL HepG2 Assay for human Activator Protein 1 (AP-1) (AID 2282931); settings: HepG2 Attagene cis-factorial AP-1 reporter mRNA; actives raise or lower the signal
In short: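 Cis-regulated reporter units transiently expressed in HepG2 report endogenous transcription-factor activity. Signal: reporter mRNA at 24 h, via RT-PCR and fluorescent capillary electrophoresis. Endpoint derived by bidirectional fitting, DMSO as negative control.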

Measured: AC50

Sequence of CCAAT/enhancer-binding protein beta (Homo sapiens) (P17676 whole entry, looked up, the tested form may be a part): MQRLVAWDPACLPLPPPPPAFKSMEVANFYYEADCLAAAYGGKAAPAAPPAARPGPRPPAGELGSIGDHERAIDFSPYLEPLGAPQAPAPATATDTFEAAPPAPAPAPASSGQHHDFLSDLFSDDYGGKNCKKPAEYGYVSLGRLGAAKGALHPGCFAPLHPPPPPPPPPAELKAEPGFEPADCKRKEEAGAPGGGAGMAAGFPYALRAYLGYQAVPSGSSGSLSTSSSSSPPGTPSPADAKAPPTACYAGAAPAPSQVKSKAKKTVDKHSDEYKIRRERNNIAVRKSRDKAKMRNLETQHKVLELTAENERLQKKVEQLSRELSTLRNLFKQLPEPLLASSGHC
Sequence of Retinoic acid receptor alpha (Homo sapiens) (P10276 whole entry, looked up): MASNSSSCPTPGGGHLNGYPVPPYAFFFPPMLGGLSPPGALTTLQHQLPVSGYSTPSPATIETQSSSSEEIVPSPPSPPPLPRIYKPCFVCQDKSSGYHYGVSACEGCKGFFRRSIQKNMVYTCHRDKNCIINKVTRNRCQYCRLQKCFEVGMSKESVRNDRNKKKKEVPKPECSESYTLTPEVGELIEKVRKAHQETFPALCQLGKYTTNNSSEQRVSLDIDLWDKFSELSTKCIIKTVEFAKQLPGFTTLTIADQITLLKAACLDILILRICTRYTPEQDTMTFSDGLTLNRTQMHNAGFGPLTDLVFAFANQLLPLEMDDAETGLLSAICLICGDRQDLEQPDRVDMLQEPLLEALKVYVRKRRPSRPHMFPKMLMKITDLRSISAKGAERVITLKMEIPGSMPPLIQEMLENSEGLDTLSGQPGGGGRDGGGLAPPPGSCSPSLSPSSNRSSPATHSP
Sequence of Aryl hydrocarbon receptor (Homo sapiens) (P35869 whole entry, looked up): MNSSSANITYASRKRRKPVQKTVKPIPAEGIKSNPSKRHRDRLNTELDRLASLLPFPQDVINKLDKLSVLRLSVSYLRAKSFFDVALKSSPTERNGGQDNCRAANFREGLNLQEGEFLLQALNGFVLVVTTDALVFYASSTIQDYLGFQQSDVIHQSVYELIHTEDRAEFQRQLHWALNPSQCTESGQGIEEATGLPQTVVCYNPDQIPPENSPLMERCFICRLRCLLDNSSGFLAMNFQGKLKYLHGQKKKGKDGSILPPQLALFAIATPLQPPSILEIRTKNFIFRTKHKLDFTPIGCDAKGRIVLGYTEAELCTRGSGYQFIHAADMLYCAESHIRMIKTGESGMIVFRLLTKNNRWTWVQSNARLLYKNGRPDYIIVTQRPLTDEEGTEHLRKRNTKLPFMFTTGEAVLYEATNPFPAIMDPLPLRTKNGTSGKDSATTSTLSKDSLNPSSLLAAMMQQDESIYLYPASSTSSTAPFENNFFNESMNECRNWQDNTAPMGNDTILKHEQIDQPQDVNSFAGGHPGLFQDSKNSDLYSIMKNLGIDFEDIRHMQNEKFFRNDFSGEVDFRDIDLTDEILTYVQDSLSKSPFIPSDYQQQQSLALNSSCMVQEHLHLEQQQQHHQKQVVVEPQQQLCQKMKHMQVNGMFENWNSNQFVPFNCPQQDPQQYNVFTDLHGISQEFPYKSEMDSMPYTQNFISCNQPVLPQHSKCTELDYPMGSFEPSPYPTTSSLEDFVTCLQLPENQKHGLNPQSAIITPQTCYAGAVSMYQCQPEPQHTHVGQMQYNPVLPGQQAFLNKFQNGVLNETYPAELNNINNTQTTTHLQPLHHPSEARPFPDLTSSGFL

OC1CCCCC1
inactive: [1] | [2] | [3] | [4] | [5] | [6] | [7] | [8] | [9] | [10] | [11] | [12] | [13] | [14] | [15] | [16] | [17] | [18]

c1ccc2c(c1)ccc1ccccc12
inactive: [2] | [3] | [4] | [5] | [6] | [7] | [8] | [9] | [10] | [19] | [11] | [12] | [13] | [14] | [15] | [16] | [17] | [18]

COc1cc(CCC(=O)CC(=O)CCc2ccc(O)c(OC)c2)ccc1O
active: [2] 96.6 µM | [4] 166 µM | [9] 145 µM
inactive: [1] | [3] | [5] | [6] | [7] | [8] | [10] | [19] | [11] | [12] | [13] | [15] | [20] | [16] | [17] | [18]

O=C(/C=C/c1ccc(O)cc1)CC(=O)/C=C/c1ccc(O)cc1
active: [2] 32.1 µM | [7] 27.1 µM | [8] 100 µM | [10] 46.3 µM | [19] 49.4 µM | [13] 77.7 µM | [14] 18.9 µM | [16] 100 µM
inactive: [3] | [4] | [5] | [6] | [9] | [11] | [12] | [15] | [17] | [18]

CCN(CC)CCNc1ccc(CNC=O)c2sc3ccc(OC)cc3c(=O)c12
active: [1] 7.4 µM | [4] 5 µM | [6] 5.94 µM | [11] 0.53 µM | [12] 0.879 µM | [20] 0.216 µM | [16] 0.496 µM | [17] 0.505 µM | [18] 0.457 µM
inactive: [2] | [3] | [5] | [7] | [8] | [9] | [10] | [13] | [15]

CCc1nn(C2CCCCC2)c2cc(C3(C#N)CCC(C(=O)O)CC3)ccc12 (stereo not given)
active: [2] 84 µM | [4] 80.7 µM | [9] 97.7 µM | [14] 129 µM | [18] 0.941 µM
inactive: [3] | [5] | [6] | [7] | [8] | [10] | [19] | [11] | [12] | [13] | [15] | [20] | [16] | [17]
